In PubChem BioAssay (NCATS):
Values joined by “and” are separate entries in the source; they are usually repeats but may differ in a detail not shown here. Equal values may be shown once. Inconclusive results are not listed. Active and inactive are the calls of the source. Unless noted, calls come from the whole dose curve; as a rule, active = well fitted curve in the direction sought with a large enough effect; inconclusive = small, poorly fitted or top-dose-only effect, or another doubt; inactive = no such curve, though single readings can be large; an effect the other way counts as inactive or inconclusive.

Key:
[1] = Cell Viability - BJ (AID 421; calls by dose curve;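 note: potency is the fitted concentration of half-maximal effect; cells exposed to compound for 40 hours at 37 °C before readout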); conditions: BJ fibroblast viability, qHTS
Method in brief: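 Normal human BJ foreskin fibroblasts, 1500/well in complete medium, treated 40 hr at 37 °C. Cellular ATP by CellTiter-Glo luminescence; normalized to DMSO and 100 uM tamoxifen, AC50 from Hill fit.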

[2] = Cellular Toxicity (caspase-3) HepG2 (AID 654); conditions: HepG2 caspase-3 activation, luminescence, 0% = DMSO only, 100% = tamoxifen; series mostly up to 92.2 µM;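 note: cells exposed to compound for 16 hours before reading; 0% = DMSO alone and 100% = caspase signal from 100 µM tamoxifen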
Method in brief: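 HepG2 cells (1500/well) in complete medium were treated with compounds for 16 hr at 37 °C. Caspase-3/7 activity was then read as luminescence from peptide-aminoluciferin cleavage. AC50 came from Hill fits, normalized to DMSO and 100 uM tamoxifen.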

[3] = Cellular Toxicity (caspase-3) BJ (AID 658); conditions: BJ fibroblasts, luminescence, normalized: DMSO 0%, staurosporine 100%; series mostly up to 91.7 µM
Method in brief: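 Luminescent aminoluciferin-substrate cleavage reports caspase 3/7 activity in normal human BJ fibroblasts after 16 hr compound exposure at 37 °C. Normalized to DMSO (basal) and 10 uM staurosporine (100%); AC50 from Hill fit of concentration-response.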

[4] = Cellular Toxicity (caspase-3) MRC-5 (AID 659); conditions: MRC-5 cells, luminescence, normalized: DMSO 0%, 10 µM staurosporine 100%; series mostly up to 91.7 µM
Method in brief: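 Luminescence from caspase-cleaved aminoluciferin substrate (Caspase-Glo 3/7, 1 hr RT) reports caspase 3/7 activity in MRC-5 lung fibroblasts after 16 hr compound exposure. Normalized to DMSO basal and 10 uM staurosporine as 100%; AC50 from Hill fits.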

[5] = Cellular Toxicity (caspase-3) Hek293 (AID 664); conditions: HEK293 caspase-3 activation, DMSO = 0%, 100 µM tamoxifen = 100%; at 92.2 µM (top of the series);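 note: cells exposed to compound for 16 h at 37 °C before readout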
Method in brief: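 HEK293 cells were exposed to compounds in complete medium for 16 hr at 37 °C, then caspase-3/7 activity was read by Caspase-Glo 3/7 luminescence after 20 min at room temperature. Data normalized to DMSO and 100 uM tamoxifen; AC50 from Hill fits.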

[6] = Cellular Toxicity (caspase-3) N2a (AID 665); conditions: N2a cells, luminescence, normalized: DMSO 0%, 10 µM staurosporine 100%; series mostly up to 92.2 µM;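 note: compound exposure lasted 16 h at 37 °C before readout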
Method in brief: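 Mouse N2a neuroblastoma cells (1500/well) were treated with compounds for 16 h at 37 °C, then caspase-3/7 activity was read by Caspase-Glo luminescence after 1 h at room temperature. Data were normalized to DMSO and 10 uM staurosporine; AC50 from Hill fits.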

[7] = Cellular Toxicity (caspase-3) NIH 3T3 (AID 666); conditions: NIH 3T3 caspase-3 activation, apoptosis/toxicity; series mostly up to 92.2 µM;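 note: caspase signal read after 16 h compound exposure; 0% = DMSO basal and 100% = 100 µM tamoxifen stimulation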
Method in brief: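 Mouse NIH 3T3 fibroblasts (1000 cells/well) were treated with compound for 16 hr at 37°C in complete medium; caspase-3/7 activity was read by Caspase-Glo luminescence. Normalized to DMSO and 100 uM tamoxifen; AC50 from Hill fits.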

[8] = Cell Viability - LYMP2-001 (AID 921); conditions: LYMP2-001 lymphoblastoid cell viability; series mostly up to 92.2 µM;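 note: 0% = DMSO only and full inhibition = tetraoctylammonium bromide control wells; nearly all actives have a fitted effect of over 70% in size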
Method in brief: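 Human lymphoblastoid LYMP2-001 cells, 2500 per well, in complete medium, treated 24 h at 37 C. Viability from cellular ATP by CellTiter-Glo luminescence; AC50 from Hill-equation fits of qHTS concentration-response.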

[9] = MultiTox-Fluor Cytotoxicity Assay - LYMP1-001 - Dead Cells (AID 946); conditions: LYMP1-001 lymphoblastoid cells, dead-cell protease fluorescence; series mostly up to 92.2 µM;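 note: 0% = DMSO and 100% = tetraoctylammonium bromide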
Method in brief: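 LYMP1-001 lymphoblastoid cells (2500/well) treated 16 h at 37 C. Dead-cell protease cleavage of bis-AAF-R110 read at Ex/Em 485/520. Normalized to DMSO and 15 uM tetraoctylammonium bromide; AC50 from Hill fits.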

[10] = MultiTox-Fluor Cytotoxicity Assay - LYMP1-002 - Live Cells (AID 955); conditions: LYMP1-002 lymphoblastoid live-cell protease fluorescence viability; series mostly up to 46.1 µM; note: % is set by controls: 0 for no effect and ±100 for the full control effect
Method in brief: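 Human lymphoblastoid LYMP1-002 cells, 2500/well in complete medium, rested 5 hr at 37 C, then exposed to compounds for 16 hr at 37 C. Live-cell protease cleavage of GF-AFC read by fluorescence (Ex/Em 405/510) after 60 min at room temperature; AC50 from Hill fits.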

[11] = MultiTox-Fluor Cytotoxicity Assay - LYMP1-003 - Dead Cells (AID 961); conditions: LYMP1-003 lymphoblastoid cells, dead-cell protease fluorescence; series mostly up to 92.2 µM;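 note: 0% = DMSO and 100% = tetraoctylammonium bromide; nearly all actives have a fitted effect of over 70% in size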
Method in brief: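 LYMP1-003 human lymphoblastoid cells (2500/well) exposed to compound 16 h at 37 C in complete medium; dead-cell protease read with bis-AAF-R110 fluorescence (Ex/Em 485/520) after 60 min at room temperature. Normalized to DMSO and 15 uM tetraoctylammonium bromide; AC50 from Hill fit.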

[12] = MultiTox-Fluor Cytotoxicity Assay - LYMP1-003 - Live Cells (AID 962); conditions: LYMP1-003 lymphoblastoid cells, MultiTox-Fluor live-cell protease fluorescence; series mostly up to 92.2 µM;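 note: 0% = DMSO only and full loss = 92 µM tetraoctylammonium bromide; cytotoxic hits lower the live-cell protease signal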
Method in brief: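 LYMP1-003 human lymphoblastoid cells (2500/well) in complete medium were preincubated 5 hr at 37 C, then exposed to compounds for 16 hr at 37 C. Live-cell protease cleavage of GF-AFC read by fluorescence (Ex/Em 405/510); AC50 from Hill fits.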

[13] = Cell Viability - LYMP2-021 (AID 974); conditions: LYMP2-021 lymphoblastoid cells viability; series mostly up to 92.2 µM;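 note: compound exposure lasts 24 hours at 37 °C; % is set by controls: 0 for no effect and ±100 for the full control effect; nearly all actives have a fitted effect of over 55% in size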
Method in brief: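 Human lymphoblastoid cells (2500/well) were preincubated 5 hr at 37 C, then exposed to compounds for 24 hr at 37 C in complete medium. Intracellular ATP was read by CellTiter-Glo luminescence; AC50 came from Hill-equation fits of concentration-response data.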

[14] = Cell Viability - LYMP2-025 (AID 976); conditions: LYMP2-025 lymphoblastoid cell viability; series mostly up to 92.2 µM;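 note: plate controls were DMSO only for no effect and tetraoctylammonium bromide control for full effect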
Method in brief: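 Human lymphoblastoid LYMP2-025 cells (2500/well) were pre-incubated 5 hr at 37 C, then treated with compounds for 24 hr at 37 C in complete medium. Viability was read as intracellular ATP by CellTiter-Glo luminescence; AC50 from Hill fits.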

[15] = Cell Viability - LYMP2-006 (AID 978); conditions: LYMP2-006 lymphoblastoid cell viability, qHTS; series mostly up to 92.2 µM; note: % is set by controls: 0 for no effect and ±100 for the full control effect; nearly all actives have a fitted effect of over 60% in size
Method in brief: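 Human lymphoblastoid cells (LYMP2-006), 2500/well in complete medium, were treated with compound for 24 hr at 37 C. Cellular ATP was read by CellTiter-Glo luminescence after 30 min, and AC50 values came from Hill-equation fits of concentration-response data.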

[16] = Cell Viability - LYMP1-002 - Assay at 24 hr (AID 993); conditions: LYMP1-002 lymphoblastoid cells viability; series mostly up to 92.2 µM; note: % is set by controls: 0 for no effect and ±100 for the full control effect
Method in brief: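 Human lymphoblastoid LYMP1-002 cells, 2500/well in complete medium, were treated with compounds for 24 h at 37 C; intracellular ATP was read by CellTiter-Glo luminescence. AC50 values came from Hill-equation fits of qHTS concentration-response data.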

[17] = Cell Viability - LYMP1-002 - Assay at 40 hr (AID 994); conditions: LYMP1-002 lymphoblastoid cell viability; series mostly up to 92.2 µM;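 note: 0% = DMSO only and full inhibition = 92 µM tetraoctylammonium bromide; nearly all actives have a fitted effect of over 60% in size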
Method in brief: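 Human lymphoblastoid cells, 2500/well in complete medium, were preincubated 5 hr at 37 C, then exposed to compounds for 40 hr at 37 C. Intracellular ATP was read by CellTiter-Glo luminescence after 30 min at room temperature; AC50 from Hill-equation fits.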

[18] = qHTS Assay for Identification of Small Molecule Inducers of Hypoxia Response (AID 2120; active = well fitted curve in the direction sought with a large enough effect in the signal ratio, with a control signal flat, not every such curve was filed as active; the % refers to the signal ratio; note: 0% is about no effect); conditions: hypoxia response reporter cells, beta-lactamase ratio readout; series mostly up to 104 µM
Method in brief: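 HRE-beta-lactamase reporter in CellSensor HRE-bla ME-180 cells, 2500 cells/well in Opti-MEM with 0.5% dialyzed FBS; compounds tested as titration series, 17 h at 37 degrees C. CCF4 substrate 2.5 h at room temperature; AC50 from 460/530 nm ratio.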

[19] = target: Peroxisome proliferator-activated receptor alpha (Homo sapiens) (UniProt Q07869); test: qHTS assay for small molecule agonists of the peroxisome proliferator-activated receptor alpha (PPARalpha) signaling pathway (AID 651778); conditions: PathHunter PPARalpha complementation, chemiluminescence, 6 h; active compounds read high; note: % of control where 0% means no effect
Method in brief: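 Cells plated at 2,000/well and held overnight at 37 C, 5% CO2, then compound added by pin tool for 6 hr; after PathHunter detection reagent and 60 min at room temperature, chemiluminescence from enzyme complementation was read.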

[20] = qHTS assay for cell viability of the p53RE-bla HCT-116 cell line (AID 743292); conditions: p53RE-bla HCT-116 viability, ATP luminescence, 16 h; series mostly up to 95 µM; note: % is set by controls: 0 for no effect and ±100 for the full control effect; nearly all actives have a fitted effect of over 55% in size
Method in brief: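 Quantitative high-throughput format: compounds in DMSO were pinned onto p53RE-bla HCT-116 cells (4,000/well) and incubated 16 h at 37 C. Total intracellular ATP, read by CellTiter-Glo luminescence, reflects viable cell number.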

Peroxisome proliferator-activated receptor alpha (Homo sapiens), sequence (Q07869 whole entry, looked up): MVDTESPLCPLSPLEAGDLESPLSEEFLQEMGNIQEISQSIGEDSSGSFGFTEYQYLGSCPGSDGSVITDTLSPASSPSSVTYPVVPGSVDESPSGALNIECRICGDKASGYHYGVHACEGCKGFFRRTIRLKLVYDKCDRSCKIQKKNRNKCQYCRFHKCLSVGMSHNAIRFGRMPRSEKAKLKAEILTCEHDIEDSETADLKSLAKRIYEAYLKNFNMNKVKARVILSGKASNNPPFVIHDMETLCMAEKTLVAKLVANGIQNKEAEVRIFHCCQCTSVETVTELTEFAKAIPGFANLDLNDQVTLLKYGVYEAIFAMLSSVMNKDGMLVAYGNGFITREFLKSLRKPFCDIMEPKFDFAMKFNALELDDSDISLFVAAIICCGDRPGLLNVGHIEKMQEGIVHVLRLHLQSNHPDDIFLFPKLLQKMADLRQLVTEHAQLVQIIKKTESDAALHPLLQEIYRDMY

CCCCOC(C)=O
inactive: Potency [1] > 92 µM | outcome [2] | outcome [3] | outcome [4] | caspase-3 activation [5] -0.0829% | outcome [6] | Potency [7] | Potency [8] | outcome [9] | outcome [10] | Potency [11] | outcome [12] | Potency [13] | Potency [14] | Potency [15] | Potency [16] | Potency [17] | Potency [18] | max response [19] -4.39% | Potency [20]

ClC(Cl)Br
inactive: Potency [1] > 92 µM | outcome [2] | outcome [3] | outcome [4] | caspase-3 activation [5] -0.335% | outcome [6] | Potency [7] | Potency [8] | outcome [9] | outcome [10] | Potency [11] | outcome [12] | Potency [13] | Potency [14] | Potency [15] | Potency [16] | Potency [17] | Potency [18] | max response [19] -1.39% | Potency [20]

CCN(N=O)C(N)=O
inactive: Potency [1] > 92 µM | outcome [2] | outcome [3] | outcome [4] | caspase-3 activation [5] 0.506% | outcome [6] | Potency [7] | Potency [8] | outcome [9] | outcome [10] | Potency [11] | outcome [12] | Potency [13] | Potency [14] | Potency [15] | Potency [16] | Potency [17] | Potency [18] | max response [19] 1.39% | Potency [20]

CCCCCCCCCCCOC(=O)c1ccccc1C(=O)OCCCCCCCCCCC
inactive: Potency [1] > 92 µM | outcome [2] | outcome [3] | outcome [4] | outcome [6] | Potency [7] | Potency [8] | outcome [9] | outcome [10] | Potency [11] | outcome [12] | Potency [13] | Potency [14] | Potency [15] | Potency [16] | Potency [17] | Potency [18] | max response [19] 0.22% | Potency [20]

O=C(O)C(Br)Br
inactive: Potency [1] > 92 µM | outcome [2] | outcome [3] | outcome [4] | caspase-3 activation [5] -1.18% | outcome [6] | Potency [7] | Potency [8] | outcome [9] | outcome [10] | Potency [11] | outcome [12] | Potency [13] | Potency [14] | Potency [15] | Potency [16] | Potency [17] | Potency [18] | max response [19] 14.7% | Potency [20]

Cc1ccc(N=C=O)cc1N=C=O
inactive: Potency [1] > 92 µM | outcome [2] | outcome [3] | outcome [4] | caspase-3 activation [5] 2% | outcome [6] | Potency [7] | Potency [8] | outcome [9] | outcome [10] | Potency [11] | outcome [12] | Potency [13] | Potency [14] | Potency [15] | Potency [16] | Potency [17] | Potency [18] | max response [19] -6.43% and 0.39% | Potency [20]

Oc1cc(Cl)ccc1Cl
inactive: Potency [1] > 92 µM | outcome [2] | outcome [3] | outcome [4] | caspase-3 activation [5] -1.46% | outcome [6] | Potency [7] | Potency [8] | outcome [9] | outcome [10] | Potency [11] | outcome [12] | Potency [13] | Potency [14] | Potency [15] | Potency [16] | Potency [17] | Potency [18] | max response [19] -3.18% and 0.376% | Potency [20]
